# A number with no mark means an inactive call.
# Legend:
# Assay in all cases: log2 ratio of Biotin-Ahx-Ub-VS probe labelling (fragment/DMSO); higher = less target engagement (more negative = stronger competition), active = hit call of the paper (q ≤ 0.05, log2 ratio ≤ -1)
# Conditions in all cases: compound concentration: 200 uM; treatment time: 3 h
# OTUD6B = biological target: T1, OTUD6B (UniProt Q8N6M0)
# T1 sequence (whole entry): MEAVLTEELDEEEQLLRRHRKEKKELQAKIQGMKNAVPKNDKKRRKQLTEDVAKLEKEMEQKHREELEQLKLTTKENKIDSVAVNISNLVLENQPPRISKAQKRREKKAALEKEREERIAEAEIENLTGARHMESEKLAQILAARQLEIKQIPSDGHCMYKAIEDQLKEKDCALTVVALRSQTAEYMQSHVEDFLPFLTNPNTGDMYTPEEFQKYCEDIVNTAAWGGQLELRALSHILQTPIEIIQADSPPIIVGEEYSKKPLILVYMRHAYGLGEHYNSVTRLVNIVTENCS
# Method in brief: (§1)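 Labelling with Biotin-Ahx-Ub-VS (0.5 µM final, 1 h) followed a 3 h triplicate treatment of HEK293T lysate (495 µg per sample, Tris/CHAPS/IGEPAL buffer with protease inhibitors) with fragment at 200 µM or vehicle. Labelled DUBs were NeutrAvidin-enriched, digested with LysC and trypsin, and run by diaPASEF LC-MS/MS. The values, average log2 fragment/vehicle ratios by unpaired t-test, come from global-median-normalised Spectronaut label-free quantities. Proteins with ≥2 unique peptides were used.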
# OTUD7B = biological target: T2, OTUD7B (UniProt Q6GQQ9)
# T2 sequence (whole entry): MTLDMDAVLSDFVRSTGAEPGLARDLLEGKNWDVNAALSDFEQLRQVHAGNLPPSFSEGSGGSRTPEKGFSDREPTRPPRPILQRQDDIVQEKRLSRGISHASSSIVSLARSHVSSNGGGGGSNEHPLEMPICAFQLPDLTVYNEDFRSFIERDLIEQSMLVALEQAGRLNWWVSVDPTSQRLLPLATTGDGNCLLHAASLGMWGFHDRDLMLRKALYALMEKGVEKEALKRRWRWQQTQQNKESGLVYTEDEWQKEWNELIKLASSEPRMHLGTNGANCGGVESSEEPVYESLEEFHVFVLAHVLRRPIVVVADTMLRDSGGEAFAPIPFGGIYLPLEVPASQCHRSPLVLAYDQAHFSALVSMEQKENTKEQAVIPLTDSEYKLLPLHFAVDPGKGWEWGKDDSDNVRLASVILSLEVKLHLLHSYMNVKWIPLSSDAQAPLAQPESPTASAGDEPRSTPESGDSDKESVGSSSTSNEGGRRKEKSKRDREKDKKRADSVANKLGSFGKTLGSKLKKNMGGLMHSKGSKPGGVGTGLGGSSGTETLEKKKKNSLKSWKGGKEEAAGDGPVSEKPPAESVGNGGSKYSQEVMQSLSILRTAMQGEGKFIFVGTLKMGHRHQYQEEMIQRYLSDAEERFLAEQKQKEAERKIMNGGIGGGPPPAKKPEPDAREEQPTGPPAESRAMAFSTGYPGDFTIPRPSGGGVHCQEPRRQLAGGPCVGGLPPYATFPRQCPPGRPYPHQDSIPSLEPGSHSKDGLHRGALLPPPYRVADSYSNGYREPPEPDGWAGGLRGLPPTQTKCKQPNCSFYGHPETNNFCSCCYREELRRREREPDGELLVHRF
# Method in brief: as §1
# PRPF8 = PRPF8 (UniProt Q6P2Q9)
# Method in brief: as §1
# PSMD7 = biological target: T3, PSMD7 (UniProt P51665)
# T3 sequence (whole entry): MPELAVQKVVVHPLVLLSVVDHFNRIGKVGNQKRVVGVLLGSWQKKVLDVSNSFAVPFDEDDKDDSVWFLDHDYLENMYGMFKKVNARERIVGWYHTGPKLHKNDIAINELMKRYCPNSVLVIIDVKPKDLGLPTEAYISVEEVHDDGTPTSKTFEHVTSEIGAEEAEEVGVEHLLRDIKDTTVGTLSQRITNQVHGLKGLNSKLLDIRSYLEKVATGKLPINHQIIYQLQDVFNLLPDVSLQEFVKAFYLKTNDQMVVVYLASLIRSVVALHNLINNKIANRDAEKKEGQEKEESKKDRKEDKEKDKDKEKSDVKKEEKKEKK
# Method in brief: as §1
# UCHL1 = UCHL1 (UniProt P09936)
# Sequence of UCHL1 (P09936 whole entry, looked up): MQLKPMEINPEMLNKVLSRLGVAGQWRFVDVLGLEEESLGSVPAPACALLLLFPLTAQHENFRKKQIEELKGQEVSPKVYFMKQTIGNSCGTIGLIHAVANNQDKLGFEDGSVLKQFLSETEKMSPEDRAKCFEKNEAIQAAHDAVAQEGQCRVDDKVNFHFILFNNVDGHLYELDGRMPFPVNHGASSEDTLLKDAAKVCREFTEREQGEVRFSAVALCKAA
# Method in brief: as §1
# UCHL3 = biological target: T4, UCHL3 (UniProt P15374)
# T4 sequence (whole entry): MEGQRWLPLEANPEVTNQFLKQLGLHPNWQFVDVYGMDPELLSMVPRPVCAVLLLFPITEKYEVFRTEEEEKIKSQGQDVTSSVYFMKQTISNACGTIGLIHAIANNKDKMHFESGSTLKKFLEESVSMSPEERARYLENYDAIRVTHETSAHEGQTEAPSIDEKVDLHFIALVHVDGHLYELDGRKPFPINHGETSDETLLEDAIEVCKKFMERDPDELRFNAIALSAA
# Method in brief: as §1
# UCHL5 = biological target: T5, UCHL5 (UniProt Q9Y5K5)
# T5 sequence (whole entry): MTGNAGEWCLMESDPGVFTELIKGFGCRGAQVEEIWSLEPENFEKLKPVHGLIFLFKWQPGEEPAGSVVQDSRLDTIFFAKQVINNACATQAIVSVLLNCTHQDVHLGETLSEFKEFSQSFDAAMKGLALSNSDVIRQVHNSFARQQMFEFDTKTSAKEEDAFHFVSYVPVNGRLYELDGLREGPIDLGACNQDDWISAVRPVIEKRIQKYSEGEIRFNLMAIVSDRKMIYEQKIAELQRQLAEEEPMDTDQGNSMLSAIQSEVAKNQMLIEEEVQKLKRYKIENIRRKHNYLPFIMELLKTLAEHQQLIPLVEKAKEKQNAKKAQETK
# Method in brief: as §1
# USP10 = USP10 (UniProt Q14694)
# Sequence of USP10 (Q14694 whole entry): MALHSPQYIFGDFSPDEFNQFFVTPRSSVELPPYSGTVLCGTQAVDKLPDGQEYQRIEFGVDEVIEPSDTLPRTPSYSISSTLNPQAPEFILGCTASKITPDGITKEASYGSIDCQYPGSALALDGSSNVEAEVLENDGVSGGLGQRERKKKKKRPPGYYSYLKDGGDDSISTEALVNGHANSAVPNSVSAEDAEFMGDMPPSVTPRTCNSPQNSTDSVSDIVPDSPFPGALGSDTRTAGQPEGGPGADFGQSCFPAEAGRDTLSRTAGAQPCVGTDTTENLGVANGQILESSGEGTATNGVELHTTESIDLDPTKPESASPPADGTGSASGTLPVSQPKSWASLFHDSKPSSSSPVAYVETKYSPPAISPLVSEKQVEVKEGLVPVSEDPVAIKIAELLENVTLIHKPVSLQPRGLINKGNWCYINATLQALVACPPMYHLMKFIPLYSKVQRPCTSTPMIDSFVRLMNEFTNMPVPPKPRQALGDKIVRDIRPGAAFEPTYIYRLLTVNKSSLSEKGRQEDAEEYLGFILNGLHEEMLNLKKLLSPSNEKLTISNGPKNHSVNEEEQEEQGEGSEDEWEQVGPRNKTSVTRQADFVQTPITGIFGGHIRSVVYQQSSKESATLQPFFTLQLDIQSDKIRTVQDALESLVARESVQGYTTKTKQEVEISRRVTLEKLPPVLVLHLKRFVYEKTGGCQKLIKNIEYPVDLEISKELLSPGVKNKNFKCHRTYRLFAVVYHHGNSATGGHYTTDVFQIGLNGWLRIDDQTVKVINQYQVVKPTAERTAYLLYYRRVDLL
# Method in brief: as §1
# USP15 = biological target: T6, USP15 (UniProt Q9Y4E8)
# T6 sequence (whole entry): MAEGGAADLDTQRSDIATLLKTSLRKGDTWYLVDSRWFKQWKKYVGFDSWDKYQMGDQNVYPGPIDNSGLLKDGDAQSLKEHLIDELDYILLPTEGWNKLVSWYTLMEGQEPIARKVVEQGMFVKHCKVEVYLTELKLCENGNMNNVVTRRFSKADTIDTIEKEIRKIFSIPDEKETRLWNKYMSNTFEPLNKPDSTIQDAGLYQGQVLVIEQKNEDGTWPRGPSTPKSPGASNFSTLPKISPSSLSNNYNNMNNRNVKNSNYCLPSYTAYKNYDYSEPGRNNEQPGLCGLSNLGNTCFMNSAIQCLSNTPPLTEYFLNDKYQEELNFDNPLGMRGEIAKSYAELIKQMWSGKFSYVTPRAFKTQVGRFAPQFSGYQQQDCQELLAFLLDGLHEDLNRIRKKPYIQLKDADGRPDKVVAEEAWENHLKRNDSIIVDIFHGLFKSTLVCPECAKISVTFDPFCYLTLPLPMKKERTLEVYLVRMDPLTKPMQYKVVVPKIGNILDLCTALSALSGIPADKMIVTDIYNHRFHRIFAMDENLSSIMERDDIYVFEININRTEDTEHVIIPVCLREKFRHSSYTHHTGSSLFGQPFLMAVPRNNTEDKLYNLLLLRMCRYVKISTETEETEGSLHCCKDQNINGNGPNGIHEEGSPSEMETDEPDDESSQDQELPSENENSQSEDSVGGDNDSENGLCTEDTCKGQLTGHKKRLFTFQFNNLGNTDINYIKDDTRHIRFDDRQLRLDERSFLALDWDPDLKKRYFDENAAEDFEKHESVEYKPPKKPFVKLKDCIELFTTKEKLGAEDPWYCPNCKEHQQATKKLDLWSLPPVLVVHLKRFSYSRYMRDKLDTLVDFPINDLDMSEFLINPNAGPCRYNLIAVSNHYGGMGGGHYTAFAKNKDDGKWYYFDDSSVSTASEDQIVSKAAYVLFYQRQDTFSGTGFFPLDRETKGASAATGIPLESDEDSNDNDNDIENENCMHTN
# Method in brief: as §1
# USP16 = USP16 (UniProt Q9Y5T5)
# Sequence of USP16 (Q9Y5T5 whole entry, looked up): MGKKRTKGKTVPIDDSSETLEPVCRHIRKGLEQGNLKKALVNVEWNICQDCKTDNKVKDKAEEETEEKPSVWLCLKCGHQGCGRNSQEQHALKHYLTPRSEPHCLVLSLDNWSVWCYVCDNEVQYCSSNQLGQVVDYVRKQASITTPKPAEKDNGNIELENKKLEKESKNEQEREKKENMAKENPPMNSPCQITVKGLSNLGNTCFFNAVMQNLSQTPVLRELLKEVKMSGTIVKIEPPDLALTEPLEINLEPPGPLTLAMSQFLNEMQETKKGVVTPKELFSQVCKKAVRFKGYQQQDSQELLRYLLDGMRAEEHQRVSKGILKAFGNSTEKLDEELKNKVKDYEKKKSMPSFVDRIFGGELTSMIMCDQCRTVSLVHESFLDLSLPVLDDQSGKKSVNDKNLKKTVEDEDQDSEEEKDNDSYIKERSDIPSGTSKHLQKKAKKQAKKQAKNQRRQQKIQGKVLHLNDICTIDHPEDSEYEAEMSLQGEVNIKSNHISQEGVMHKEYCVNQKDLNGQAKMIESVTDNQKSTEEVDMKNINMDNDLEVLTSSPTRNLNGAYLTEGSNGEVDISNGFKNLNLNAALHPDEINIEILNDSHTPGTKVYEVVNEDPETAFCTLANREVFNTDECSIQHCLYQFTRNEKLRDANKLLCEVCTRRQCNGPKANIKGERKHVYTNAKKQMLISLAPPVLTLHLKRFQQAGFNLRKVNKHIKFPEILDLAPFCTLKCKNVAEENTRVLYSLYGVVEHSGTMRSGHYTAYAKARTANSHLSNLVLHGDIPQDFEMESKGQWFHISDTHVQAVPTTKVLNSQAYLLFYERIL
# Method in brief: as §1
smiles,measurement,setting,value
O=C(CCl)NCc1ccc(N2CCOCC2)c(F)c1,log2 ratio of Biotin-Ahx-Ub-VS probe labelling,OTUD6B,0.111
same,log2 ratio of Biotin-Ahx-Ub-VS probe labelling,OTUD7B,-0.497
same,log2 ratio of Biotin-Ahx-Ub-VS probe labelling,PRPF8,-0.0572
same,log2 ratio of Biotin-Ahx-Ub-VS probe labelling,PSMD7,0.0258
same,log2 ratio of Biotin-Ahx-Ub-VS probe labelling,UCHL1,-1.41 (active)
same,log2 ratio of Biotin-Ahx-Ub-VS probe labelling,UCHL3,0.309
same,log2 ratio of Biotin-Ahx-Ub-VS probe labelling,UCHL5,-0.0833
same,log2 ratio of Biotin-Ahx-Ub-VS probe labelling,USP10,-0.131
same,log2 ratio of Biotin-Ahx-Ub-VS probe labelling,USP15,-0.0773
same,log2 ratio of Biotin-Ahx-Ub-VS probe labelling,USP16,-0.0789

# Source: the supplement of paper PMC11732987, “Enantioselective OTUD7B fragment discovery through chemoproteomics screening and high-throughput optimisation” (Communications Chemistry, 2025)
